The target of one test is Albumin (Bos taurus) (UniProt P02769). Put plainly: compounds binding labelled BSA control protein – biochemical, small-molecule microarray, Alexa647 label, 635/667 nm fluorescence, artefact control for SMM control protein annotation, profiling panel (AID 1118).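 Also: score merges 667 nm emission intensity and signal-to-noise per printed compound spot.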 Conditions: BSA-A647 binding, fluorescence 635 nm, higher = more signal.
A short description of test [1]: probe aXIP binding to arrayed compounds – biochemical, NeuroSMM set, 635/667 nm fluorescence, primary screen (AID 1119).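 Also: probe is the protein aXip251-270 applied at 1 µg/mL to compound-printed slides; binding of probe to printed compounds measured as 667 nm fluorescence plus signal to noise.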 Conditions: small-molecule microarray, higher = more signal, called active from +8 up or from −8 down.
A short description of test [2]: probe aNOTCH3 binding on compound microarray – biochemical, small-molecule microarray, 635/667 nm fluorescence, primary screen (AID 1120).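 Also: probe is a biotin-tagged antibody raised against NOTCH3 rather than NOTCH3 protein; score merges spot fluorescence near 667 nm with spot signal to noise.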 Particulars: higher = more signal.
Test [3] can be described thus: probe aNOTCH2 binding on compound microarray – biochemical, small-molecule microarray, 635/667 nm fluorescence, primary screen (AID 1121).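 Also: score merges feature fluorescence read at 667 nm with its signal to noise.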 Particulars: higher = more signal.
Test [4] addresses Carbonic anhydrase 2 (Homo sapiens) (UniProt P00918). In words: compounds binding carbonic anhydrase 2 – biochemical, small-molecule microarray, Alexa647-labelled CAII, profiling panel (AID 1122). Conditions: CAII-A647 binding fluorescence, higher = more signal.
A short description of test [5]: COS7 lysate on small-molecule microarray, probe aHis, 635 nm (AID 1123).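 Also: z-score combines 667nm fluorescence intensity with signal-to-noise per printed compound spot.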 Particulars: COS7 cell lysate, fluorescence, higher = more signal.
Test [6] can be described thus: probe aLAP1 signal on lysate-treated microarray – cell lysate, small-molecule microarray, COS7 lysate, primary screen (AID 1124).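 Also: lysate comes from COS7 cells expressing LAP1 and is applied at 0.3 µg/mL; score merges spot fluorescence near 667 nm with signal-to-noise over triplicate slides.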 Particulars: probe aLAP1, fluorescence, higher = more signal.
Another test has as its system Sam68 (KHDRBS1). In words: compounds binding KHDRBS1 protein – biochemical, small-molecule microarray, 635 nm fluorescence, primary screen (AID 1125).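 Also: score merges 667 nm channel intensity with signal to noise over triplicate slides.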 Conditions: higher = more signal.
The test system of test [7] is Chordin-like protein 2 (CHRDL2). Put plainly: compounds binding chordin-like 2 – biochemical, small-molecule microarray, 635 nm fluorescence, primary screen (AID 1126).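 Also: printed compound slides probed with Chrdl2 protein at 4 µg/mL for 1 h at 4 C; score merges 667 nm emission intensity with signal to noise over three replicate slides.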 Conditions: fluorescence 635 nm, higher = more signal.
Test [8] concerns the target Concanavalin-A (Canavalia ensiformis) (UniProt P02866). Put plainly: compounds binding concanavalin A lectin – biochemical, small-molecule microarray, Alexa647 label, 635 nm, artefact control for SMM control protein annotation, primary screen (AID 1127).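 Also: z combines 667 nm emission intensity with signal-to-noise across three replicate slides.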 Conditions: ConA-A647 binding fluorescence, higher = more signal.
Test [9] can be described thus: compounds binding Alexa647 anti-His antibody – biochemical, small-molecule microarray, 635 nm fluorescence, artefact control for SMM control protein annotation, primary screen (AID 1128).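 Also: score merges feature fluorescence with signal-to-noise for each printed compound spot.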 Conditions: higher = more signal.
Test [10] has as its system Human papillomavirus type 1a E7 protein (residues 1-88). In words: HPV1a E7 small-molecule binders, primary screen, biochemical, small-molecule microarray, residues 1-88, 635 nm (AID 1129). Particulars: small-molecule microarray binding, fluorescence 635 nm; higher = more signal.
Test [11] deals with Focal adhesion kinase 1 (Homo sapiens) (UniProt Q05397). In words: PTK2 protein binding on printed compound slides – biochemical, small-molecule microarray, 635/667 nm fluorescence, BSA, DTT, primary screen (AID 1130).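 Also: composite of spot emission at 667 nm and signal to noise over triplicate slides.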 Conditions: 635 nm fluorescence, higher = more signal.
The subject of test [12] is Fibrinogen (Alexa647-labelled). Put plainly: Alexa647-fibrinogen binding to printed small molecules – biochemical, small-molecule microarray, 635/667 nm fluorescence, artefact control for SMM control-protein annotation, profiling panel (AID 1131).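 Also: z-score merges 667 nm fluorescence with per-spot signal-to-noise over triplicate slides.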 Conditions: fibrinogen-A647 binding fluorescence, higher = more signal.
Test [13] concerns the target Follistatin (Homo sapiens) (UniProt P19883). Put plainly: FST protein binding to printed compounds – biochemical, small-molecule microarray, 635/667 nm fluorescence, primary screen (AID 1132). Particulars: 635 nm fluorescence, higher = more signal.
Test [14] concerns the target Fibroblast growth factor 2 (Homo sapiens) (UniProt P09038). Put plainly: basic fibroblast growth factor binding to printed compounds – biochemical, small-molecule microarray, 635/667 nm fluorescence, primary screen (AID 1133). Particulars: FGF2, fluorescence 635/667, higher = more signal.
A short description of test [15]: JC-1 mitochondrial potential readout, lung cancer cells – cell-based, A549, JC-1 fluorescence, basal, 24 h, 100 nL, profiling panel (AID 1138).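 Also: A549 lung adenocarcinoma cells under basal conditions with no added stimulus; test concentration not given here.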 Conditions: higher = more signal.
For the next test, the system named is Lefty1. Put plainly: Lefty1 protein binding to printed compounds – biochemical, small-molecule microarray, 635/667 nm fluorescence, primary screen (AID 1139). Particulars: fluorescence 635/667, higher = more signal.
The test system of test [16] is wheat germ agglutinin (Triticum aestivum), Alexa647-labelled. In words: Alexa647-WGA lectin binding to printed small molecules – biochemical, small-molecule microarray, 635/667 nm fluorescence, artefact control for SMM control-protein annotation, profiling panel (AID 1140).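 Also: score merges 667 nm feature emission with signal to noise over triplicate slides.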 Conditions: WGA-A647 binding, 635 nm fluorescence, higher = more signal.
Test [17] addresses Luciferin 4-monooxygenase (Photinus pyralis) (UniProt P08659). Put plainly: inhibition of purified Photinus pyralis luciferase – biochemical, luminescence, purified enzyme, 2006 set, primary screen (AID 1141).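 Also: cell-free assay with purified firefly luciferase at 100 ng per well in PBS; test concentration not given here.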 Conditions: purified firefly luciferase, SteadyGlo luminescence, 30 min; higher = more signal, called active from +8 up or from −8 down.

The results in this text go back to PubChem BioAssay.

Activity calls are given as the source filed them.

Chain of Follistatin (Homo sapiens) (P19883 whole entry, looked up): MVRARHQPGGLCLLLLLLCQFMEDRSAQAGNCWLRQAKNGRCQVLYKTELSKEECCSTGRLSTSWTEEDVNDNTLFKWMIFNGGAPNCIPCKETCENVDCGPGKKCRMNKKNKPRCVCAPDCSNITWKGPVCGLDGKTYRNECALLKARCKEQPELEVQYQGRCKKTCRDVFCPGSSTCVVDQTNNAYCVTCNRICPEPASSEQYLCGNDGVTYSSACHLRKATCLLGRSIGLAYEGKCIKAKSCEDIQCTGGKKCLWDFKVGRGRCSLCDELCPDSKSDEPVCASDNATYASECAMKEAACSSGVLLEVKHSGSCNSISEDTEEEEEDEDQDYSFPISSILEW
Chain of Luciferin 4-monooxygenase (Photinus pyralis) (P08659 whole entry, looked up): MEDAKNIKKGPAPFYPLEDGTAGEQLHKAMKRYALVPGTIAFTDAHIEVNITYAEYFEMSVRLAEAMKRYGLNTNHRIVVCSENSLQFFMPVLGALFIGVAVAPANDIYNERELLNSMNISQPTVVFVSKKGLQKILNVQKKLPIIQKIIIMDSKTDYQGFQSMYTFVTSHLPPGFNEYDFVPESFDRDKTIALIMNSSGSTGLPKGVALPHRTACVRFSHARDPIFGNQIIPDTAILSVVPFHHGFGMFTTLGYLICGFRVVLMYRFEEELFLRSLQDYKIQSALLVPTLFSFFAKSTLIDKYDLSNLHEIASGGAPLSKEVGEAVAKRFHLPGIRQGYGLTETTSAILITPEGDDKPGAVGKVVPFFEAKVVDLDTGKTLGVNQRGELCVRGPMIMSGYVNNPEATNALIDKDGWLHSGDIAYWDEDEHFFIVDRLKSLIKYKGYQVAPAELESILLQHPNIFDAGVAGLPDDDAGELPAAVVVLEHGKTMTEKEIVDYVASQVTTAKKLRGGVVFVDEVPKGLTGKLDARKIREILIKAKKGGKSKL
Chain of Concanavalin-A (Canavalia ensiformis) (P02866 whole entry, looked up): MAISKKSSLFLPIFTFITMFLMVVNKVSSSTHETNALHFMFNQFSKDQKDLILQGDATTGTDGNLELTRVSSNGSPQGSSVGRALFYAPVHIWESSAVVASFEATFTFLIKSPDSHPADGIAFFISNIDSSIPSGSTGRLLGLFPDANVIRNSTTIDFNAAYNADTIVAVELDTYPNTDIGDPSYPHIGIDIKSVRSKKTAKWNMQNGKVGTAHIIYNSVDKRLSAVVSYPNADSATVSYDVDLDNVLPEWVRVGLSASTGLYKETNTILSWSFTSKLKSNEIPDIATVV
Chain of Focal adhesion kinase 1 (Homo sapiens) (Q05397 whole entry, looked up): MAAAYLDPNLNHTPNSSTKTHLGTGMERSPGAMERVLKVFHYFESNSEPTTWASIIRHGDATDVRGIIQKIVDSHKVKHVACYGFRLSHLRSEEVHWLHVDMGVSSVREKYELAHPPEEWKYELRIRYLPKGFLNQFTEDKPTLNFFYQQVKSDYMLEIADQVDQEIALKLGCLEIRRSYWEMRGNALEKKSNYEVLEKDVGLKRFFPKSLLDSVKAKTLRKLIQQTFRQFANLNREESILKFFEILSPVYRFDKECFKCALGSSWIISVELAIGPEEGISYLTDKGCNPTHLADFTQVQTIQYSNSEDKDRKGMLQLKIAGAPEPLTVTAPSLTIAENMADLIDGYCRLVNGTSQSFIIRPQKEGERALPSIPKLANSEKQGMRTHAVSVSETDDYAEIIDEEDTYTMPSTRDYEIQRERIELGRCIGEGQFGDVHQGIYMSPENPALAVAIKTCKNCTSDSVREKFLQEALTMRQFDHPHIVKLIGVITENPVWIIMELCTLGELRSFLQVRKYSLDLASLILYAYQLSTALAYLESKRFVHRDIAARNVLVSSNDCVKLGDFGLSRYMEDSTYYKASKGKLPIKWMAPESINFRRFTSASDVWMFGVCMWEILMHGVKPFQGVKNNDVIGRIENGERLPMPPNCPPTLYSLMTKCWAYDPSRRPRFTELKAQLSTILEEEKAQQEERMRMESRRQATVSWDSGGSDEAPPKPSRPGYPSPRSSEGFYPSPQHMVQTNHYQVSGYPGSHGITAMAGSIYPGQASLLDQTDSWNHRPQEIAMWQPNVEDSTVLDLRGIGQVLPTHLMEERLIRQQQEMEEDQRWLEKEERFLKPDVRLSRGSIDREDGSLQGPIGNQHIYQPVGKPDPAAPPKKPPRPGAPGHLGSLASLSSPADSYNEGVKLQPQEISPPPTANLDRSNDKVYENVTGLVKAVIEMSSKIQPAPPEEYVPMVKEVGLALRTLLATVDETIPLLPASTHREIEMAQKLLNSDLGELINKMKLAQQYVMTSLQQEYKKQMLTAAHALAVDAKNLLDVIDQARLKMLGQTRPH
Chain of Fibroblast growth factor 2 (Homo sapiens) (P09038 whole entry, looked up): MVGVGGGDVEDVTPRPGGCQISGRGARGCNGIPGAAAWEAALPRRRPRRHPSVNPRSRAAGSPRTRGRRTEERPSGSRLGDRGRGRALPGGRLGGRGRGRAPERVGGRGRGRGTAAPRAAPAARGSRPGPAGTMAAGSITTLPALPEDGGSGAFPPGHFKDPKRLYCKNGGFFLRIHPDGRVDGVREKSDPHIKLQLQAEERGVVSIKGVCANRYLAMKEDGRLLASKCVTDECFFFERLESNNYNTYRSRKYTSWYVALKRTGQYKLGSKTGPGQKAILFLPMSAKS
Chain of Albumin (Bos taurus) (P02769 whole entry, looked up): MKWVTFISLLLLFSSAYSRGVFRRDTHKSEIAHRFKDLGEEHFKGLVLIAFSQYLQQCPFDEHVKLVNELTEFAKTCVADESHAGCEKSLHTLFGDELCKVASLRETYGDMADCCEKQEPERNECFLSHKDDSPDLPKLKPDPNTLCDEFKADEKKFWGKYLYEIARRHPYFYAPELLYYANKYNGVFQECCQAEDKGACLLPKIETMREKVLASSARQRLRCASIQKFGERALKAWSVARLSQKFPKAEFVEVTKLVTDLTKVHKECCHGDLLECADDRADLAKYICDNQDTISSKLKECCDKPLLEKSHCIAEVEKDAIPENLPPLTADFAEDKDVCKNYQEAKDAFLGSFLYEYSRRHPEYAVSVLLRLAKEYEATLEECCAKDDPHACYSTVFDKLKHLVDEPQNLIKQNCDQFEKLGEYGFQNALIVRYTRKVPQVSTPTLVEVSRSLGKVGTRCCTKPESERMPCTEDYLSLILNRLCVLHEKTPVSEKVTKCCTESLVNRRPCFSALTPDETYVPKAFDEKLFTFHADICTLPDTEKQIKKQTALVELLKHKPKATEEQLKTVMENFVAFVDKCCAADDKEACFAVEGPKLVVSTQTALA

In the case of `C=C(C)C1CCC(C(O)C2C=CC3C(=O)N(C)C(=O)C3N2N2CCCCC2)CC1` (stereo not given), the composite z-score with Albumin (Bos taurus) came out at 0.735; in test [2], 0.223; in test [3], 0.0598; in test [4], 0.514; in test [5] it was 2.03; in test [6] it was 0.386. For the same molecule, the composite z-score came to 1.29 with Sam68 (KHDRBS1); 1.24 in test [7]; 1.12 in test [8]; 1.17 in test [9]; 1.24 in test [10]; 0.525 in test [11]. For the same molecule, the composite z-score in test [12] amounted to 0.884; in test [13], 1.21; in test [14], 0.286; in the test with Lefty1 it was 0.962; in [16], 1. For the same molecule, the composite Z-score in [1] was 0.172 (inactive). The z-score in [15] was 0.32; in test [17], 0.344 (inactive).

As to `COCCOC(=O)N1C(=O)[C@@]2(c3cc(C#Cc4ccc(OC)cc4)ccc31)[C@H](c1ccccc1OCCO)N1[C@H](c3ccccc3)[C@H](c3ccccc3)OC(=O)[C@H]1[C@@H]2C(=O)N1CCCCCCC1`, the composite z-score with Albumin (Bos taurus) is 0.164; in test [2] it was 1.81; in test [3], 0.956; in test [4], 0.934; in test [5], 2.08; in [6], 0.512. Also, the composite z-score in the test on Sam68 (KHDRBS1) worked out at 0.484; in test [7], 1.43; in [8] it was 0.908; in [9], 0.623; in test [10], 1.2; in test [11] it was 0.701. For the same molecule, the composite z-score was -0.183 in test [12]; 1.51 in [13]; 1.73 in test [14]; 1.23 in the test with Lefty1; 1.33 in test [16]. The composite Z-score in test [1] was 6.24 (inactive). The z-score in test [15] is -0.775; in test [17] it was -0.246 (inactive).

With `CN(C)C(=O)[C@@]1(Cc2ccccc2CN=[N+]=[N-])N=C(c2ccc(OCCCO)cc2)O[C@H]1c1ccccc1CN=[N+]=[N-]`, the composite z-score in the test with Albumin (Bos taurus) was found to be 0.936; in [2], 0.602; in [3] it was 0.202; in [4], 0.703; in [5] it was 2.79; in test [6] it was 0.15. Besides, the composite z-score is 0.873 in the test on Sam68 (KHDRBS1); -0.103 in test [7]; 1.07 in test [8]; 2.33 in test [9]; 1.21 in test [10]; 0.419 in test [11]. For the same molecule, the composite z-score in [12] was 0.856; in [13], 0.652; in [14], -0.025; in the test on Lefty1, -0.483; in test [16] it was 1.12. The composite Z-score in test [1] is 0.608 (inactive). Further, the z-score in test [15] was 1.43; in test [17] it was 0.184 (inactive).

With `COc1ccc(NC(=O)O[C@H]2[C@H](OC(=O)Nc3ccccc3)[C@H](OC(=O)Nc3ccccc3)[C@@H](OC)O[C@@H]2CO)cc1`, the composite z-score amounted to 0.693 in the test with Albumin (Bos taurus); 0.861 in test [2]; 0.28 in [3]; 0.703 in [4]; 2.87 in [5]; 0.197 in [6]. Also, the composite z-score in the test with Sam68 (KHDRBS1) came to 1.31; in [7], 0.181; in [8], 0.946; in [9], 1.65; in [10], 1.19; in [11], 0.709. For the same molecule, the composite z-score in [12] turned out to be 0.284; in test [13] it was 1.35; in test [14] it was 1.45; in the test on Lefty1, 0.735; in test [16] it was 0.98. Also, the composite Z-score in [1] was 1.58 (inactive). The z-score in test [15] was 0.732; in test [17] it was -0.128 (inactive).

With `C[C@]1(C(=O)NC2CC2)c2ccccc2C(=O)N(Cc2ccccc2)[C@H]1c1ccc(CO)cc1`, the composite z-score is -1.91 in the test with Albumin (Bos taurus); -0.337 in test [2]; -0.105 in [3]; 0.168 in test [4]; -0.163 in [5]; 0.11 in [6]. The composite z-score in the test on Sam68 (KHDRBS1) is -0.958; in test [7], -0.771; in test [8], -1.21; in test [9], -1.12; in [10], -1.29; in test [11], 0.874. In addition, the composite z-score in test [12] is -2.17; in test [13] it was -0.271; in [14], -0.517; with Lefty1, -1.5; in test [16], -1.15. In test [1], the composite Z-score is -0.504 (inactive). In addition, the z-score in test [15] was -0.153; in test [17], -0.347 (inactive).
